Values joined by “and” are separate entries in the source; they are usually repeats but may differ in a detail not shown here. Equal entries are not always repeated. Inconclusive results are not listed. Some compounds were tested as several samples or in several runs, with calls that do not always agree. Active and inactive are the calls of the source. Unless noted, calls come from the whole dose curve.
Assays:
[1] = biological target: Progesterone receptor (Homo sapiens) (UniProt P06401); experiment: qHTS assay to identify small molecule agonists of the progesterone receptor (PR) signaling pathway (AID 1346784); note: nearly all actives have a fitted effect of over 30% in size; note: potency is the fitted concentration of half-maximal effect
Sequence of Progesterone receptor (Homo sapiens) (P06401 whole entry, looked up): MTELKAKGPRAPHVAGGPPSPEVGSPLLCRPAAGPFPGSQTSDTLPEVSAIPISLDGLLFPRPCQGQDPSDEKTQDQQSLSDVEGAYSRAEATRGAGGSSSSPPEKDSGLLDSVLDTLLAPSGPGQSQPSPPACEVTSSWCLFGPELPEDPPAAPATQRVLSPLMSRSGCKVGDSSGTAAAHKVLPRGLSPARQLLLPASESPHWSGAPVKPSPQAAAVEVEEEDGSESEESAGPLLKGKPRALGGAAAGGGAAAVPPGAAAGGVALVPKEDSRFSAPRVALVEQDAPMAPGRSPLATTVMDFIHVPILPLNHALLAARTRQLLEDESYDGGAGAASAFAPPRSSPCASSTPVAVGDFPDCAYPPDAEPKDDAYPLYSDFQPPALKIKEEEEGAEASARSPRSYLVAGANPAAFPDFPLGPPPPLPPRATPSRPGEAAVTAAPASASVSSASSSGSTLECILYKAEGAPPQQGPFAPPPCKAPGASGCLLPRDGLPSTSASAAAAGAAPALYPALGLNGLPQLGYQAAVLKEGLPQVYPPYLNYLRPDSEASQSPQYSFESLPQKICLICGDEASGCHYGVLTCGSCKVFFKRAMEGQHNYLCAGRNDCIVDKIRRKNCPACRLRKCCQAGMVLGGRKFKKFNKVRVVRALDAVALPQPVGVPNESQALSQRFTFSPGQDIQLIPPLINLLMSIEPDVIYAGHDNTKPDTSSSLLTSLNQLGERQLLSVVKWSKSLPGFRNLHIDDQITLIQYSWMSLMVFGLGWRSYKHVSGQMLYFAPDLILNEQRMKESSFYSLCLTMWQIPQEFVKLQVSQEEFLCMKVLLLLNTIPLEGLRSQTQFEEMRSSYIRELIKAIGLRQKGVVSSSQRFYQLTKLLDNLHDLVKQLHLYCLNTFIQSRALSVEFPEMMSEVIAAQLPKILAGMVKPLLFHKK
How it was run: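 PR-UAS-bla HEK 293T cells carrying a UAS-driven beta-lactamase reporter were seeded in medium with 2% charcoal-stripped FBS, preincubated 6 hr at 37C, then exposed to compounds in DMSO for 16 hr; agonism was read by LiveBLAzer B/G FRET fluorescence.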

[2] = qHTS assay to identify small molecule antagonists of the progesterone receptor (PR) signaling pathway - cell viability counter screen (AID 1346798; active = well fitted curve in the direction sought with a large enough effect in the repeat runs; an effect the other way counts as inactive or inconclusive; note: nearly all actives have a fitted effect of over 50% in size; note: potency is the fitted concentration of half-maximal effect; for activity change, negative = cytotoxicity: series mostly up to about 92 µM)
How it was run: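 PR-UAS-bla HEK293T cells in medium with 2% charcoal-stripped FBS were treated with compounds plus R5020 for 16 hr at 37C. Cell viability was then read by CellTiter-Glo luminescence after 30 min at room temperature in the same wells.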

[3] = qHTS assay to identify small molecule agonists of the progesterone receptor (PR) signaling pathway - cell viability counter screen (AID 1346799); note: nearly all actives have a fitted effect of over 45% in size; note: potency is the fitted concentration of half-maximal effect
How it was run: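 PR-UAS-bla HEK293T cells, 3,000 per well in medium with 2% charcoal-stripped FBS, were preincubated 6 hr at 37C, then exposed to compounds for 16 hr; viability was read as CellTiter-Glo luminescence after 30 min at room temperature.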

[4] = qHTS assay to identify small molecule antagonists of the TGF-beta/Smad signaling pathway - cell viability counter screen (AID 1346824; active = well fitted curve in the direction sought with a large enough effect in the repeat runs; an effect the other way counts as inactive or inconclusive; note: nearly all actives have a fitted effect of over 50% in size; note: potency is the fitted concentration of half-maximal effect)
How it was run: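 Cytotoxicity counter-screen run in the same wells as the beta-lactamase Smad reporter read: CellTiter-Glo luminescence after 30 min at room temperature. HEK 293T SBE-bla cells had 5 hr compound exposure at 37 C with TGF-beta1 (0.25 ng/mL stock).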

[5] = qHTS assay to identify small molecule agonists of the TGF-beta/Smad signaling pathway - cell viability counter screen (AID 1346829; active = well fitted curve in the direction sought with a large enough effect in the repeat runs; an effect the other way counts as inactive or inconclusive; note: nearly all actives have a fitted effect of over 45% in size; note: potency is the fitted concentration of half-maximal effect; for activity change, negative = cytotoxicity: top concentration of the series differs between compounds)
How it was run: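 Luminescence from CellTiter-Glo, read after a 30 min room-temperature incubation, gives cell viability of SBE-bla HEK 293T cells treated 5 hr with compounds at 37 C.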

[6] = qHTS assay to identify small molecule agonists of the TGF-beta/Smad signaling pathway (AID 1346859; active = well fitted activation curve with a large enough effect in the signal ratio in the repeat runs, not every such curve was filed as active; the % refers to the signal ratio; note: series mostly up to about 77 µM)
How it was run: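 HEK 293T cells stably carrying a beta-lactamase reporter driven by the Smad binding element were seeded overnight, exposed to DMSO-dissolved compounds for 5 hr at 37 C, 5% CO2, then loaded with FRET substrate for 2 hr at room temperature.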

[7] = biological target: Thyrotropin-releasing hormone receptor (Homo sapiens) (UniProt P34981); experiment: qHTS assay to identify small molecule antagonists of the thyrotropin-releasing hormone receptor (TRHR) signaling pathway (AID 1346877; active = well fitted inhibition curve with a large enough effect in the repeat runs, not every such curve was filed as active; note: potency is the fitted concentration of half-maximal effect; for activity, negative = inhibition: series mostly up to about 51 µM)
Sequence of Thyrotropin-releasing hormone receptor (Homo sapiens) (P34981 whole entry, looked up): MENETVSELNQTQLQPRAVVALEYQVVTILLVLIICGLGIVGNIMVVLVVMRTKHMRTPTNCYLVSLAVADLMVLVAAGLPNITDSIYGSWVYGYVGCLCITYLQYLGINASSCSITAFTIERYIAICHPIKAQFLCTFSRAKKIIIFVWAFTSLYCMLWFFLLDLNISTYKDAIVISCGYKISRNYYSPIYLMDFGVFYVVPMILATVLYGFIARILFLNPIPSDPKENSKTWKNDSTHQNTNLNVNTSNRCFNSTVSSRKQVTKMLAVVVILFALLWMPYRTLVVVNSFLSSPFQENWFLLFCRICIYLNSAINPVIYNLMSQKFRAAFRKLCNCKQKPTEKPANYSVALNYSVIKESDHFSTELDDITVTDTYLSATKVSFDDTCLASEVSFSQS
How it was run: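 HEK293/TRHR cells, 18 h, 37 °C; Ca2+ dye 2 h; cpd 5 min RT; TRH 1 nM final; fluorescence read 3 min, 1 s intervals; 15 concs, triplicate.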

[8] = biological target: Thyrotropin-releasing hormone receptor (Homo sapiens) (UniProt P34981); experiment: qHTS assay to identify small molecule agonists of the thyrotropin-releasing hormone receptor (TRHR) signaling pathway (AID 1346891); note: series mostly up to about 58 µM
How it was run: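 TRHR-expressing HEK293 cells were plated 18 h at 37 °C/5% CO2, loaded with calcium dye 2 h at 37 °C, then given compound in DMSO; fluorescence was read kinetically for 3 min at 1 s intervals.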

[9] = biological target: Progesterone receptor (Homo sapiens) (UniProt P06401); experiment: qHTS assay to identify small molecule antagonists of the progesterone receptor (PR) signaling pathway (AID 1346795; active = well fitted inhibition curve with a large enough effect in the signal ratio in the repeat runs, not every such curve was filed as active; the % refers to the signal ratio; note: potency is the fitted concentration of half-maximal effect)
How it was run: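 PR-UAS-bla HEK293T cells carrying a UAS-driven beta-lactamase reporter were plated in medium with 2% charcoal-stripped FBS and rested 6 hr at 37C. Compounds were added with 1 nM R5020 (final) for 16 hr, then FRET substrate loaded 2 hr at room temperature.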
% is set by controls: 0 for no effect and ±100 for the full control effect.

C[C@@H]1C[C@@H]([C@H](O)CC2CC(=O)NC(=O)C2)C(=O)[C@@H](C)C1
inactive: Potency [1] | Potency [2] | Potency [3] | Potency [4] | Potency [5] | outcome [6] | Potency [7] | outcome [8]

C[C@H]1O[C@H](OC2[C@@H](O)[C@@H](O)C(O)[C@H](O)[C@H]2O)[C@@H](N)C[C@@H]1N=C(N)C(=O)O (stereo partly specified)
inactive: Potency [1] | Potency [9] | Potency [2] | Potency [3] | Potency [5] | outcome [6] | Potency [7] | outcome [8]

COC1=CC(=O)O[C@@H](/C=C/c2ccc3c(c2)OCO3)C1
inactive: Potency [1] | Potency [2] | Potency [4] | Potency [5] | outcome [6] | Potency [7] | outcome [8]

C=CCOCC1CO1 (stereo unspecified)
inactive: Potency [1] | Potency [9] | Potency [3] | Potency [5] | outcome [6] | Potency [7] | outcome [8]

CC[N+]1(C)CCCC(OC(=O)C(O)(c2ccccc2)c2ccccc2)C1 (stereo unspecified)
inactive: Potency [1] | Potency [9] | Potency [2] | Potency [3] | Potency [5] | outcome [6] | Potency [7] | outcome [8]

CCCC(C)(COC(N)=O)COC(=O)NC(C)C (stereo unspecified)
inactive: Potency [1] | Potency [9] | Potency [2] | Potency [3] | Potency [4] | Potency [5] | outcome [6] | Potency [7] | outcome [8]

C[C@]12C=CC3=C4CCC(=O)C=C4CC[C@H]3[C@@H]1CC[C@@H]2O
active: Potency [1] 0.0271 µM
inactive: Potency [4] | Potency [5] | outcome [6] | Potency [7] | outcome [8]

CC(C)c1ccc(OP(=O)(Oc2ccc(C(C)C)cc2)Oc2ccc(C(C)C)cc2)cc1
active: Potency [2] 30.6 µM
inactive and 30.6 µM (active): Potency [3]
inactive: Potency [1] | Potency [5] | outcome [6] | Potency [7] | outcome [8]

COc1ccccc1N1CCNCC1
inactive: Potency [1] | Potency [9] | Potency [2] | Potency [3] | Potency [5] | outcome [6] | Potency [7] | outcome [8]

CC(=O)NNc1ccccc1
active: Potency [2] 30.4 µM
inactive: Potency [1] | Potency [4] | Potency [5] | outcome [6]

Clc1ccc(Cl)c(Cl)c1
inactive: Potency [1] | Potency [9] | Potency [2] | Potency [3] | Potency [4] | Potency [5] | outcome [6] | Potency [7] | outcome [8]

CC(C)(C)CC(C)(C)c1ccc(O)cc1
inactive: Potency [1] | outcome [6] | Potency [7] | outcome [8]
active: Potency [2] 54.5 µM | Potency [3] 48.6 µM
43.6 µM (active) and inactive: Potency [5]

COc1cc(C[C@@H](C)N)c(OC)cc1Br
inactive: Potency [1] | Potency [4] | Potency [5] | outcome [6] | Potency [7] | outcome [8]

NCCc1cc(O)c(O)cc1O
inactive: Potency [1] | Potency [9] | Potency [2] | Potency [3] | Potency [4] | Potency [5] | outcome [6] | Potency [7] | outcome [8]

Cc1nc2ccccc2c(=O)n1-c1ccccc1Cl
inactive: Potency [1] | Potency [2] | Potency [3] | Potency [5] | outcome [6] | Potency [7] | outcome [8]

N#CC(C#N)=Cc1ccc(O)c(O)c1
inactive: Potency [1] | Potency [9] | Potency [3] | Potency [4] | Potency [5] | outcome [6] | Potency [7] | outcome [8]

CCCCCCCCCCCC[N+](C)(C)CCOc1ccccc1
active: Potency [2] 54.5 µM and 13.3 µM | Potency [3] 24.3 µM and 23.7 µM | Potency [5] 55 µM and 26.8 µM
inactive: Potency [1] | Potency [7] | outcome [8]

CN1CC[C@]23c4c5ccc(O)c4O[C@H]2[C@@H](O)C=C[C@H]3[C@H]1C5
inactive: Potency [1] | Potency [9] | Potency [2] | Potency [3] | Potency [4] | Potency [5] | outcome [6] | Potency [7] | outcome [8]

CN(C1CCCCC1)C1CCCCC1
inactive: Potency [1] | Potency [2] | Potency [3] | Potency [4] | Potency [5] | outcome [6] | Potency [7] | outcome [8]

C=CCSSCC=C
inactive: Potency [1] | Potency [9] | Potency [3] | Potency [4] | Potency [5] | outcome [6] | Potency [7] | outcome [8]

O=C1CC[C@@]2(O)[C@H]3Cc4ccc(O)c5c4[C@@]2(CCN3CC2CC2)[C@H]1O5
inactive: Potency [1] | Potency [9] | Potency [2] | Potency [3] | Potency [5] | outcome [6] | Potency [7] | outcome [8]

Cc1nc(N(C)C)nc(OC(=O)N(C)C)c1C
inactive: Potency [1] | Potency [9] | Potency [2] | Potency [3] | Potency [5] | outcome [6] | Potency [7] | outcome [8]

O=C(O)C(F)(F)C(F)(F)C(F)(F)C(F)(F)C(F)(F)F
inactive: Potency [1] | Potency [9] | Potency [2] | Potency [3] | Potency [5] | outcome [6] | Potency [7] | outcome [8]

CCCCCCCCCCCCCCCl
inactive: Potency [1] | Potency [9] | Potency [2] | Potency [3] | Potency [4] | Potency [5] | outcome [6] | Potency [7] | outcome [8]

CC(=O)OC(c1ccccc1)C(Cl)(Cl)Cl (stereo unspecified)
inactive: Potency [1] | Potency [2] | Potency [3] | Potency [4] | Potency [5] | outcome [6]

CCCCC(CC)COC(=O)c1c(Br)c(Br)c(Br)c(Br)c1C(=O)OCC(CC)CCCC (stereo unspecified)
inactive: Potency [9] | Potency [2] | Potency [3] | Potency [4] | Potency [5] | outcome [6] | Potency [7] | outcome [8]

ClCc1ccccc1Cl
inactive: Potency [2] | Potency [3] | Potency [5] | outcome [6]

CN(C)C(=O)Nc1cccc(OC(=O)NC(C)(C)C)c1
inactive: Potency [1] | Potency [9] | Potency [2] | Potency [3] | Potency [4] | Potency [5] | outcome [6] | Potency [7] | outcome [8]

Cc1nnc(-c2ccccc2)c(=O)n1N
inactive: Potency [1] | Potency [3] | Potency [4] | Potency [5] | outcome [6] | Potency [7] | outcome [8]

C[C@H]1[C@@H]2Cc3ccc(O)cc3[C@@]1(C)CCN2C
inactive: Potency [1] | Potency [9] | Potency [3] | Potency [4] | Potency [5] | outcome [6] | Potency [7] | outcome [8]

O=C(N[C@H]1CN2CCC1CC2)c1ccc2c(c1)OCCO2
inactive: Potency [9] | Potency [2] | Potency [3] | Potency [4] | Potency [5] | outcome [6] | Potency [7] | outcome [8]

O=C1c2ccccc2C(=O)N1SC(Cl)(Cl)Cl
active: Potency [7] 33.3 µM
inactive: Potency [1] | Potency [9] | Potency [2] | Potency [3] | Potency [5] | outcome [6] | outcome [8]

Nc1c(Br)cc(Br)c2c1C(=O)c1ccccc1C2=O
inactive: activation [1] 0.744% [at 19 µM] | activity change, negative = inhibition [9] 9.35% [at 18.9 µM] | activity change, negative = cytotoxicity [2] -0.481% [at 18.9 µM] | activity change, negative = cytotoxicity [5] 9.34% [at 15.8 µM] | activation [6] -5.21% [at 15.8 µM] | activity, negative = inhibition [7] -4.46% [at 10.5 µM] | activation [8] -0.213% [at 11.8 µM]

CCCCCCCCn1sccc1=O
inactive: Potency [1] | outcome [6] | outcome [8]
active: Potency [9] 34.4 µM and 1.43 µM | Potency [2] 48.7 µM and 1.14 µM | Potency [3] 43.4 µM | Potency [4] 49.1 µM and 51.3 µM

O=C(O)c1cc(I)cc(I)c1I
inactive: Potency [1] | Potency [9] | Potency [2] | Potency [3] | Potency [5] | outcome [6] | Potency [7] | outcome [8]

C[N+]1(CCF)[C@@H]2CC[C@H]1CC(OC(=O)C(O)(c1ccccc1)c1ccccc1)C2 (stereo partly specified)
inactive: Potency [1] | Potency [9] | Potency [2] | Potency [4] | Potency [5] | outcome [6] | Potency [7] | outcome [8]

O=C(O)COc1cc(Cl)c(Cl)cc1Cl
inactive: Potency [1] | Potency [9] | Potency [2] | Potency [4] | Potency [5]

Source: PubChem BioAssay (Tox21)
